Results on 16 compounds are retold here after PubChem BioAssay AID1212 (NMMLSC, 2008).

A number with no mark means an inactive call. The source made the active and inactive calls.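 How the source made its calls: active means blocks over 60% of fluorescent estradiol binding at 10 µM; inactive means the rest.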

The test deals with G-protein coupled estrogen receptor 1 (Homo sapiens) (UniProt Q99527). Put plainly: GPR30 competitive binders vs fluorescent estrogen, primary screen, cell-based, Cos7 GPR30-GFP, flow cytometry, 10 µM (AID 1212). To be noted: fluorescent estrogen competition, at 10 µM; active compounds read high. A general note: A flow cytometer gives signals particle by particle.
As for `CCOc1cc2c(cc1OCC)C(C1CCCCC1)NCC2` (stereo unspecified), the result was inactive. Usually inhibition stands for the change of the read-out against control, counted positive when it falls. Take `COc1ccccc1C1Nc2c(C(=O)O)cccc2C2C3CCC(C3)C12` (stereo unspecified): the inhibition was 5%. With `COc1cc([N+](=O)[O-])cc2c1NC(c1ccc(Br)cc1)C1CC=CC21` (stereo unspecified), the compound was classed as inactive. On the same count and under the same terms, next, `CCOc1cc2c(cc1OCC)C(C(CC)CC)NCC2` (stereo unspecified): “inactive”.

As to `COc1ccc(NS(=O)(=O)c2ccc3c(c2)[C@H]2C=CC[C@H]2[C@@H](c2cccc(OC)c2OC)N3)cc1`, the inhibition is 44%. Take `CC(Nc1ccc(N2CCNCC2)cc1[N+](=O)[O-])C12CC3CC(CC(C3)C1)C2` (stereo unspecified): the compound was classed as inactive. On to `CCOc1ccc(NS(=O)(=O)c2ccc3c(c2)[C@H]2C=CC[C@H]2[C@@H](c2ccc([N+](=O)[O-])cc2)N3)cc1`, for which the inhibition is 55%.

As to `O=c1oc2cc(O)ccc2c2c1CCC2`, the result was inactive.

As to `CCOc1ccc(NS(=O)(=O)c2ccc3c(c2)[C@H]2C=CC[C@H]2[C@@H](c2cccc([N+](=O)[O-])c2)N3)cc1`, the inhibition was 20%.

Turning to `CSC(=O)CNC1(Cc2ccc(O)cc2)CCCCC1`, the compound was classed as inactive.

As for `COc1cc2c(c([N+](=O)[O-])c1)NC(c1ccc(Br)cc1)C1CC=CC21` (stereo unspecified), the compound was classed as inactive. Turning to `O=C(O)c1ccc2c(c1)C1C=CCC1C(c1cccc([N+](=O)[O-])c1)N2` (stereo unspecified), the inhibition was 57%. As to `COc1ccc(-n2cc3c(c(C#N)c2=N)CC(C)(C)CC3=O)cc1`, the result was inactive. `CCOC(=O)c1c(N)sc2c1CC(C)(C)NC2(C)C`: the inhibition was 10%. For the compound `CC(=O)Oc1ccc2c(c1)CCC1C2C(O)CC2(C)C(=O)CCC12` (stereo unspecified), the outcome was inactive. For the compound `CC1CCC2(C)c3[nH]c4ccccc4c3CCN2C1=O` (stereo unspecified), the inhibition is 2%.
